Among the test systems are DU-145 prostate; K-562 leukemia; MALME-3M melanoma; MDA-MB-231 breast; RXF 393 renal; SF-268 CNS; SF-295 CNS; SF-539 CNS; UACC-257 melanoma.
What all share (test): NCI-60 one-dose screen, 48 h (100 = growth as untreated, 0 = no growth, -100 = all killed)
What all share (conditions): 10 µM unless noted

This is part of a sample that, as a whole, favours compounds with a hit. Of some 83,000 tested, about 20% had one in any assay.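 Compound tested at a single concentration for 48 hours in 96-well plates; a percent growth value below 10 was scored as active.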 Values without a mark were called inactive. Calls of active or inactive are those of the source.

In the case of `Cc1ccc(-n2cc(/C=N/NC(=O)c3nc(N)n[nH]3)c(-c3ccc(S(C)(=O)=O)cc3)n2)cc1`, the growth in the assay on DU-145 prostate was 100%; in the assay on K-562 leukemia it was 52.7%; in the assay on MALME-3M melanoma, 85.3%; in the assay with MDA-MB-231 breast, 96%; in the assay with RXF 393 renal, 117%; in the assay with SF-268 CNS, 99.4%. Besides, the growth was 104% in the assay with SF-295 CNS, 99.7% with SF-539 CNS and 99.3% in the assay on UACC-257 melanoma.

For the molecule `Cc1ccc(NC(=O)c2ccc(CN3CCOCC3)c(C(F)(F)F)c2)cc1Oc1ccc(-c2[nH]nc3ncnc(N)c23)cc1`, the growth is 76.9% with DU-145 prostate; 20% in the assay with K-562 leukemia; 27.4% in the assay on MALME-3M melanoma; 54.3% in the assay on MDA-MB-231 breast; 40.5% with RXF 393 renal; 81.6% in the assay with SF-268 CNS. Also, the growth in the assay with SF-295 CNS is 63.2%; in the assay on SF-539 CNS, 49.3%; in the assay with UACC-257 melanoma it was 48.7%.

With `CCN1CCN(Cc2cn(-c3ccc(S(N)(=O)=O)cc3)nn2)CC1`, the growth was 108% in the assay with DU-145 prostate; 104% in the assay on K-562 leukemia; 111% in the assay with MALME-3M melanoma; 104% in the assay on MDA-MB-231 breast; 116% in the assay with RXF 393 renal; 103% in the assay on SF-268 CNS. In addition, the values for the growth with SF-295 CNS, in the assay with SF-539 CNS and in the assay on UACC-257 melanoma were 105%, 99.3% and 107%, respectively.

As to `CC1=NC2=NN3C(=NN2C(c2ccccc2)=C1)N=NC(c1ccc(Br)cc1)=C3c1ccc(Br)cc1`, the growth is 112% in the assay on DU-145 prostate; 96.9% in the assay on K-562 leukemia; 53.6% in the assay with MALME-3M melanoma; 95.7% in the assay with MDA-MB-231 breast; 138% in the assay on RXF 393 renal; 102% with SF-268 CNS. In addition, the growth was 106% in the assay with SF-295 CNS, 97.2% in the assay on SF-539 CNS and 109% in the assay with UACC-257 melanoma.

Turning to `C#Cc1nc(C(=O)NCCC(=O)Nc2ccc(NC(=O)c3ccc(/C=C/C(=O)c4nccn4C)cc3)cc2)cs1`, the growth with DU-145 prostate is 21.1%; with K-562 leukemia it was 8.97% (active); with MALME-3M melanoma, 6.41% (active); in the assay on MDA-MB-231 breast, 5.11% (active); in the assay on RXF 393 renal it was 45.8%; with SF-268 CNS it was 33.4%. For the same molecule, the figures for the growth with SF-295 CNS, in the assay on SF-539 CNS and with UACC-257 melanoma were 55.6%, -89.4% (active) and 78.5%, respectively.

As for `O=C(/C=C/c1ccc(F)cc1)c1ccc(O)cc1`, the growth in the assay on DU-145 prostate is 95.5%; in the assay with K-562 leukemia it was 58.7%; with MALME-3M melanoma, 118%; in the assay with MDA-MB-231 breast it was 100%; in the assay with RXF 393 renal, 105%; in the assay on SF-268 CNS, 101%. Also, the growth is 104% with SF-295 CNS, 93.7% with SF-539 CNS and 95.5% with UACC-257 melanoma.

In the case of `Cn1cc(CNc2nc3ccc(OC/C(=C/F)CN)cc3o2)ccc1=O`, the growth with DU-145 prostate was 110%; in the assay on K-562 leukemia it was 93.8%; with MALME-3M melanoma, 98.7%; in the assay with MDA-MB-231 breast it was 99.3%; in the assay with RXF 393 renal, 107%; in the assay on SF-268 CNS, 102%. Further, the growth is 96.1% in the assay on SF-295 CNS, 97.1% in the assay with SF-539 CNS and 111% with UACC-257 melanoma.

As to `O=C1CCCc2nc(Nc3ccc(S(=O)(=O)Nc4ccc([N+](=O)[O-])cc4)cc3)ncc21`, the growth was 105% in the assay with DU-145 prostate; 92.2% in the assay with K-562 leukemia; 107% in the assay on MALME-3M melanoma; 99.6% in the assay on MDA-MB-231 breast; 103% with RXF 393 renal; 96.2% with SF-268 CNS. The growth in the assay on SF-295 CNS is 101%; with SF-539 CNS it was 92.8%; in the assay with UACC-257 melanoma it was 102%.

`N#Cc1cccc(CN2CCc3ncn(Cc4ccc(Cl)cc4)c(=O)c3C2)c1`: the growth in the assay with DU-145 prostate is 26.9%; with K-562 leukemia, 24.2%; in the assay on MALME-3M melanoma, 41.5%; in the assay with MDA-MB-231 breast, 26.9%; in the assay with RXF 393 renal, 14.3%; in the assay with SF-268 CNS, 27.2%. Further, the values for the growth with SF-295 CNS, in the assay on SF-539 CNS and in the assay on UACC-257 melanoma were 8.57% (active), 33.6% and 12.3%, respectively.

For `O=S(=O)(NCCCNc1nccc(-c2[nH]c(-c3ccccc3)nc2-c2ccc(Cl)c(O)c2)n1)c1cccc(F)c1`, the growth was 66.1% in the assay with DU-145 prostate; 35.3% in the assay on K-562 leukemia; 2.24% (active) with MALME-3M melanoma; 60.2% in the assay with MDA-MB-231 breast; 34.1% in the assay on RXF 393 renal; 74.3% with SF-268 CNS. For the same molecule, the values for the growth with SF-295 CNS, with SF-539 CNS and in the assay with UACC-257 melanoma were 47.4%, 94.1% and 25.6%, respectively.

In the case of `COc1cc(OC)c(/C=C/S(=O)(=O)Cc2ccc(OC)c(NCC(=O)NO)c2)c(OC)c1`, the growth is 13.8% in the assay with DU-145 prostate; 11.6% with K-562 leukemia; 61.8% in the assay with MALME-3M melanoma; 25.4% in the assay with MDA-MB-231 breast; -0.671% (active) with RXF 393 renal; 31.9% with SF-268 CNS. The growth was 6.88% (active) with SF-295 CNS, -5.59% (active) in the assay on SF-539 CNS and 62.4% in the assay on UACC-257 melanoma.

On to `C#Cc1nc(C(C)=O)cs1`, for which the growth was 109% with DU-145 prostate; 90.6% with K-562 leukemia; 105% with MALME-3M melanoma; 103% with MDA-MB-231 breast; 95.6% in the assay with RXF 393 renal; 105% in the assay with SF-268 CNS. Also, the figures for the growth in the assay on SF-295 CNS, in the assay with SF-539 CNS and in the assay with UACC-257 melanoma were 106%, 99.1% and 107%, respectively.

Consider `Nc1ccccc1NC(=O)c1ccc(NC(=O)C/C=C/c2cccnc2)cc1`, for which the growth with DU-145 prostate is 14.1%; with K-562 leukemia it was 17.1%; with MALME-3M melanoma, 18.1%; in the assay with MDA-MB-231 breast, 50.5%; with RXF 393 renal it was -13.9% (active); with SF-268 CNS it was 35.3%. In addition, the growth with SF-295 CNS is 34.9%; in the assay on SF-539 CNS it was 7.57% (active); with UACC-257 melanoma it was 26.6%.

With `NS(=O)(=O)c1ccc(Nc2nc(N/N=C/CCc3ccccc3)nc(Nc3ccccc3)n2)cc1`, the growth with DU-145 prostate was 109%; in the assay with K-562 leukemia it was 96.7%; with MALME-3M melanoma, 113%; in the assay with MDA-MB-231 breast, 97.5%; in the assay on RXF 393 renal, 96%; in the assay on SF-268 CNS, 107%. The growth was 106% with SF-295 CNS, 98.3% with SF-539 CNS and 112% with UACC-257 melanoma.

Source of the values: PubChem BioAssay (NCI).
